# Compound activity deposited in PubChem by National Center for Advancing Translational Sciences (NCATS).
# Nrf2 block: blocks Nrf2 signaling. A549 ARE-Fluc reporter, luciferase luminescence, 18-24 h. Potency, µM (series often up to 46 µM), for the others: top-dose activity change, negative = inhibition, most hits filed as inhibitors. actives 2.1% (n = 360,000); note: % is set by controls: 0 for no effect and ±100 for the full control effect; nearly all actives have a fitted effect of over 60% in size
#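 Nrf2 activity is the BugLite luminescence, read 15 min after reagent at room temperature, following CellTiter-Fluor cytotoxicity readout (30 min, 37C). Compound titrations were applied for 18-24 h to 5000 A549 ARE_Fluc cells/well in 5% FBS OPTI-MEM.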
# Nrf2 activator: activates Nrf2 signaling | AREc32 ARE-luciferase reporter (MCF7-derived line), luminescence, 24 h | Potency, µM (top dose mostly 46.1 µM), inactives show at the top dose activation, most hits filed as activators | actives 0.31% (n = 410,000) | AID 624171; note: % of control where 0% means no effect; nearly all actives have a fitted effect of over 65% in size
#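 Each well held 1000 AREc32 cells, which were incubated with compound for 24 hr at 37 deg C after overnight attachment, and ARE reporter activity was quantified by firefly luciferase luminescence.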
# A549 tox: kills or reduces viability of A549 cells in Nrf2 counter-screen. AID 504648. A549 ARE-Fluc cells, CellTiter-Fluor viability, 18-24 h. Potency, µM (top dose mostly 46 µM), for inactives: at the highest dose activity change, negative = cytotoxicity, actives largely listed as inhibitors. actives 0.16% (n = 390,000); note: % is set by controls: 0 for no effect and ±100 for the full control effect
#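 A549 ARE_Fluc cells in 5% FBS OPTI-MEM were exposed to compounds in concentration-response for 18-24 h at 37 deg C. Viability was read by CellTiter-Fluor fluorescence (Ex 405/Em 525) after 30 min, before the luciferase read.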
# ELG1 repair inh: blocks ELG1-dependent DNA repair in HEK293T cells; HEK293T ELG1-luciferase reporter, luminescence, 16 h; DNA damage induced by 5-fluorouridine; Potency, µM (doses to about 46.1 µM), without a hit: at the top dose activity change, negative = inhibition, most hits filed as inhibitors; actives 2.3% (n = 330,000); note: % is set by controls: 0 for no effect and ±100 for the full control effect; nearly all actives have a fitted effect of over 55% in size
#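 Luminescence from the luciferase reporter, measured 30 min after ONE-Glo reagent at room temperature, was the read-out. Beforehand, 2,000 cells per well were exposed for 16 hr at 37 °C to 5-fluorouridine together with compound or vehicle.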
# * marks the source's active call; other numbers are inactive results; ? = inconclusive; · = not tested or not shown; [ ] = remark or other dose. The list is not random: actives were taken first. Their share in the collection is about 3.7%. Calls come from the whole dose curve; as a rule, active = well fitted curve in the direction sought with a large enough effect; inconclusive = small, poorly fitted or top-dose-only effect, or another doubt; inactive = no such curve, though single readings can be large; an effect the other way counts as inactive or inconclusive. Potency is the fitted concentration of half-maximal effect.
SMILES,Nrf2 block,Nrf2 activator,A549 tox,ELG1 repair inh
O=C(Nc1ccccc1)N1N=C(c2cccs2)CC1c1cccs1 (stereo not drawn),23µM*,2%,-8%,-4%
COc1ccc2c(c1)CC/C(=C/c1ccncc1)C2=O,-30%,22µM*,2%,-24%
Cc1ccc(C)c(N2CCN(CCCNC(=O)c3cnn(-c4ccc(F)cc4)c3C3CCN(C(=O)OC(C)(C)C)CC3)CC2)c1,?,0%,18µM*,·
Cc1[nH]nc2c(=S)[nH]c(=O)[nH]c12,·,0%,·,·
O=C(Nc1ccc(Cl)cc1)c1nc[nH]c1C(=O)Nc1ccccc1F,·,4%,·,·
COc1cccc(OCc2cc(=O)n3c(-c4ccccc4)csc3n2)c1,?,14%,0%,·
CS(=O)(=O)c1ccc(C(=O)N2CCN(Cc3ccccc3)CC2)cc1,-19%,0%,-10%,-6%
O=C(Nc1ccc(CN2CCOCC2)cc1)c1ccc(Br)cc1,-23%,5%,3%,-6%
CCN(CC(=O)NCc1ccc(F)cc1)Cc1cc(=O)n2ccsc2n1,-11%,0%,0%,4%
O=C(CSc1nnc(-c2ccncc2)n1-c1ccccc1)Nc1ccc(F)cc1,·,0%,-2%,·
COc1ccc(CCNC(=O)c2ccc(CS(=O)(=O)Cc3cccc(C)c3)o2)cc1OC,?,0%,-7%,23µM*
CC(C)(C)OC(=O)N1CCC(N2CCN(Cc3ccccc3)C(=O)C2=O)CC1,·,3%,-2%,·
O=C(NC(=S)Nc1cccc(Cl)c1N1CCCCC1)c1ccco1,?,11%,-14%,?
O=C1C=C(C#Cc2ccc(Oc3ccccc3)cc2)C[C@@H](c2ccc(F)cc2)C1,·,25%,·,·
COc1ccccc1C1CCN(c2cc(O)ccc2[N+](=O)[O-])CC1,-10%,0%,-8%,12µM*
CNc1ccc(Br)cc(C(=O)/C=C/c2ccc3c(c2)OCO3)c1=O,?,?,-20%,?
COc1ccc(-n2cc(-c3ccc4c(c3)OCO4)n(CC(=O)Nc3cccc(C)c3C)c2=O)c(OC)c1,13µM*,-1%,?,·
COc1ccc(/C=C(/C#N)C(=O)Nc2ccccc2C)cc1C(=O)O,-15%,3%,0%,?
Cc1nn(CC(=O)NC2CC2)c(C)c1S(=O)(=O)N(C)C,·,-1%,·,·
COc1ccc(C(=O)NC(=S)Nc2ccc(CN3CCOCC3)cc2)cc1,-12%,2%,2%,-20%
COC(=O)c1c(NC(=O)/C=C/C(=O)O)sc(C)c1-c1ccc(C(C)C)cc1,?,10µM*,2%,-18%
CC(=O)N1CC(C)Sc2ccc(S(=O)(=O)NCCc3ccc(C)cc3)cc21 (stereo not drawn),7.3µM*,0%,-11%,?
O=C(OCC(=O)N1CCN(C(=O)c2ccco2)CC1)c1cc(-c2ccccc2)nc2ccccc12,-6%,-1%,-3%,15µM*
Nc1ccc2ncccc2c1N,0%,0%[9.22 µM],-7%,10µM*
COc1ccc(/C=N/NC(=O)c2ccn[nH]2)cc1Cn1nc(C)c([N+](=O)[O-])c1C,?,6%,1%,16%
SMILES,Nrf2 block,Nrf2 activator,A549 tox,ELG1 repair inh
O=C(NCCN1CCC(n2c(=O)[nH]c3ccccc32)CC1)c1ccc(OC(F)(F)F)cc1,·,7%,·,·
C(=N/n1c2ccccc2c2ccccc21)/c1ccco1,·,3.2µM*,12%,14%
CCc1nnc(NS(=O)(=O)c2ccc(NC(=O)c3cccc([N+](=O)[O-])c3)cc2)s1,1%,-1%,5%,26%
Cc1cc(C)n(-c2nc(NC(C)(C)C)nc(NC(C)(C)C)n2)n1,·,0%,0%,?
CCOc1ccc(OCC)c(NC(=O)c2cc(S(=O)(=O)N3CCCC3)cn2C)c1,-3%,2%,-2%,·
COc1ccc(C(=O)N2CCC(c3nc(-c4ccc(S(=O)(=O)N5CCCC5)cc4)no3)CC2)cc1,21µM*,0%,?,·
COCCn1c(=O)[nH]c2cc(C(=O)NCCN3CCN(c4ccc(OC)cc4)CC3)ccc2c1=O,-8%,-1%,3%,9.2µM*
Cc1cccc(CS(=O)(=O)c2ncc(Cl)c(C(=O)Nc3nnc(C(C)C)s3)n2)c1,1%,-2%,?,?
COCCn1c(-c2ccc(Br)cc2)nc2oc3cc(OC)ccc3c(=O)c2c1=O,-2%,0%,-2%,-14%
Cc1nc(N[C@@H](Cc2ccccc2)C(=O)O)c2oc3ccccc3c2n1,3%,-1%,13%,5%
Cn1c(=O)n(Cc2ccccc2)c(=O)c2c1nc(NCC1CCCO1)n2Cc1ccccc1 (stereo not drawn),·,0%,5%,21µM*
CCOc1cc(/C=C2\CN(C)C/C(=C\c3ccc(O)c(OCC)c3)C2=O)ccc1O,21µM*,?,13µM*,23µM*
O=C(CN1CCCCC1)Nc1ccc(S(=O)(=O)c2ccc(NC(=O)CN3CCCCC3)cc2)cc1,21%,7%,10%,·
OC1CCN(c2c3c(nc4cc(-c5ccc(Cl)cc5)nn24)CCC3)CC1,·,4%,-4%,18µM*
C[C@H](CO)N1C[C@H](C)[C@@H](CN(C)C(=O)OCc2ccccc2)OCc2cn(nn2)CCCC1=O,·,0%,·,·
CCOC(=O)c1cccc(NC(=O)CSc2ncc3c(n2)-c2ccccc2N(C)S3(=O)=O)c1,?,4%,-2%,·
O=C(Cc1ccc(Cl)cc1)Nc1ccc2oc(-c3ccc(F)cc3)nc2c1,?,0%,0%,·
CCc1cccc(CC)c1NC(=O)C1SC(=Nc2ccccc2C)C(c2nc3ccccc3s2)=C1N (stereo not drawn),15µM*,1%,-22%,0%
CCn1nnnc1NCc1ccc(OCc2ccc(F)cc2Cl)c(OC)c1,21µM*,0%,-7%,?
CN(C)S(=O)(=O)c1cccc(NC(=O)c2cc(-c3cccs3)nc3ccccc23)c1,-1%,12%,-2%,7.3µM*
Cc1ccc(-n2nc(CO)c(C(=O)NCc3cccnc3)n2)cc1,-15%,3%,-1%,·
CN(C(=O)c1cccc(NC(=O)Cc2cccc(NC(=O)C3CCCN(C(=O)CCc4ccccc4)C3)c2)c1)C1CCC1 (stereo not drawn),?,5%,-8%,·
O=C(NCCc1nc2ccccc2n1CCCOc1ccccc1Cl)C1CCCCC1,?,·,-18%,·
CC(C)CNC(=O)c1cccc(NC(=O)c2ccc(Cl)c([N+](=O)[O-])c2)c1,26µM*,?,?,?
CC(=O)c1c(C)[nH]c(C(=O)OCC(=O)NCCc2ccc(F)cc2)c1C,?,3%,4%,21µM*
COc1ccc(CCN2C(=O)C(Oc3ccccc3)C2c2ccc3c(c2)OCO3)cc1 (stereo not drawn),-2%,-1%,-3%,?
Cc1cc(C)cc(OCC(=O)Nc2cccc(-c3nc4ncccc4o3)c2)c1,?,-1%,0%,12µM*
